PubChem BioAssay AID1508600 (Functional Genomics Laboratory (NCATS/FGL), 2020)
Screen size: about 53,000 sequences; about 3,700 (7%) were called active.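 How the source made its calls: active means gene knockdowns whose robust z-score for IL-1 alpha signal is at least 2 or at most -2, so actives lie on both sides; inactive means the rest.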 Only a selection was taken, and actives are over-represented in it overall.

assay: Components of the Cytosolic LPS Sensing Pathway: Gene Identification via Genome-wide siRNA Screen; conditions: RAW264.7 macrophages, IL-1a HTRF, actives lie on both sides, screened at 100 nM (by protocol), cells primed 5 h with Pam3CSK4 first;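 further: robust z of the log signal after scaling to non-targeting control siRNA wells of the plate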
In short: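 Supernatant IL-1a by HTRF from RAW264.7 cells primed with Pam3CSK4 (5 hours) and transfected with LipidA (24 hour) after 48h siRNA knockdown at 100 nM; cell viability checked with CellTiter-Glo.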

Row | Sequence | z-score
1 | GGUGCUUCCAGAAUCUUUATT against Epha5 | 0.517 (inactive)
2 | CCAAUUACCUGAAUAAAGCTT against Epb41l5 | 1.19 (inactive)
3 | GCAGGUUCAUACGAUCCAGTT against Plekha3 | -0.7 (inactive)
4 | GGGAAAGGAAGUUGUUUUGTT against Epha2 | 0.878 (inactive)
5 | GGAGGUCCAGAAGAAUUAUTT against Pam16 | 0.957 (inactive)
6 | GGAAAAAAAUGCUGUAUACTT against Insm1 | -0.599 (inactive)
7 | CCUAUCAUAACGGUGAUAATT against Ddb1 | -0.423 (inactive)
8 | GGAGAGACCACCCUUUCAGTT against Fahd2a | -0.432 (inactive)
9 | CCGUGUGAAUCCCUGCAUUTT against Aldoa | -2.85 (active)
10 | CCGUGCCAAACUUCUUACUTT against 2610528J11Rik | -0.1 (inactive)
11 | CGCAUCUGUUUCUUUUCCCTT against 1700029P11Rik | -2.22 (active)
12 | CCGGUUGUUUUGAGUGUUGTT against Rad9b | 1.09 (inactive)
13 | GGCAAUGCUGUCCUACUAUTT against Map2k5 | -1.19 (inactive)
14 | GGAGCCAGUGACAAUAAAUTT against Mtag2 | -1.1 (inactive)
15 | CCAGAUUCUAUAAUAGAGUTT against Gabrp | -0.232 (inactive)
16 | GGACCUUUUGUGAACUUACTT against E2f3 | 4.53 (active)
17 | GGCUUCUUUAUGUUUCCUUTT against Usp48 | -1.46 (inactive)
18 | GGGUUUUUUUUUCCUUGAATT against Smndc1 | -0.313 (inactive)
19 | CGAUGGCUUGGUUCCAUUUTT against Tcaf3 | -0.0976 (inactive)
20 | GGAGCCGUACAUCUUACACTT against Abhd1 | 0.33 (inactive)
21 | GGCUGUUCUCUAGAUGAAUTT against 1810065E05Rik | -1.54 (inactive)
22 | CCUGGAACUUGUUGGAAGCTT against Igsf3 | 0.799 (inactive)
23 | GGACUUCAGCAACUAUAGUTT against Ggt7 | -0.631 (inactive)

Row | Sequence | z-score
24 | GGUGGAAUGAAAGAACAAGTT against Klhl13 | 1.74 (inactive)
25 | GGAUGUCACAUGACAGUUUTT against Tmprss4 | 0.563 (inactive)
26 | GGUUUUGCCUCCCAUAGUATT against Ssty1 | 0.112 (inactive)
27 | CCGAUUUGGGUCAAUUUUATT against Usf3 | -0.047 (inactive)
28 | GGGCCUCCAUCCUACUAUGTT against Grina | 1.65 (inactive)
29 | GGAUCACAGUCUCUUCGGUTT against Fgf20 | 0.473 (inactive)
30 | GGAGCACUUUAAGUUAUACTT against Rnf225 | 1.73 (inactive)
31 | GCAGACAGAGUUUUAACGUTT against Fancl | -0.381 (inactive)
32 | GGACUGACUGGCUUCAUUGTT against Atl2 | -2.52 (active)
33 | GCAAUUACAGGAGGAAUUATT against Orc3 | 2.86 (active)
34 | GGAAUAUUGUGGCCUUAUATT against Bnip3 | 0.489 (inactive)
35 | GGAUGAAGAACCACUCAAATT against Ankzf1 | -1.06 (inactive)
36 | GGCUCUGCUGGAUAUCAUGTT against Med24 | -1.08 (inactive)
37 | GGACAUUUUAGUUGUCUUGTT against Slc38a4 | -0.607 (inactive)
38 | GCGAAUAUCCAACCUAUCUTT against Itgb7 | -0.687 (inactive)
39 | CCGGUAUUUAGGAACUGCCTT against Irak2 | -1.66 (inactive)
40 | GGAUCCUCUUGAUCAAGCUTT against Vps53 | -0.891 (inactive)
41 | GGUUCUCUGAUACCCACUCTT against Mgat4e | 0.44 (inactive)
42 | GAGCUUCUAAUUCACCCUATT against Abcc6 | 0.181 (inactive)
43 | GCCGGUUGGAACAAAAGGCTT against E130018O15Rik | 0.993 (inactive)
44 | GGAAUUUGUGACCAACUAUTT against Rbm4b | 1.07 (inactive)
45 | GGAUUAAAGAAAGACAUUGTT against Yme1l1 | -2.04 (active)
46 | GGGACUAAUGUUUUGCCUATT against Krt16 | -2.62 (active)

Row | Sequence | z-score
47 | GGGCAAAAUAUAGCAAUGATT against Vmn1r233 | -2.11 (active)
48 | GCGCAUGAGUGCAAGGAUUTT against Prdm16 | 0.265 (inactive)
49 | CCUGUGAAAGAUGCUUAUATT against Capn7 | -1.65 (inactive)
50 | GCGAAAUCAACAGUCAAUUTT against Ep300 | 0.458 (inactive)
51 | GGAUCUAUAUCCAGUAGAGTT against Mief2 | 3.38 (active)
52 | GGAAGAAAACGCAACUAUATT against Atp1b3 | 0.246 (inactive)
53 | GCUUCCAAGAUGGAACUACTT against Psmb10 | 0.657 (inactive)
54 | GCCCAACGUGGUGUACAUUTT against Gask1b | 4.04 (active)
55 | GGCCCAAACACGUGUAAAATT against Kdm5b | 0.322 (inactive)
56 | GGCCAUACGCAAGCUCAAGTT against Rtl5 | -2.96 (active)
57 | GCUGCUUUAGCUUAGUUUUTT against Vwa7 | 0.457 (inactive)
58 | GGAAGAGAGAUUCCUAUAGTT against Sec11a | -2.03 (active)
59 | GGGUUUCACAGGCAAACAGTT against Suclg1 | -0.904 (inactive)
60 | GGAAGGUGAUGAAUCAGCCTT against Wwtr1 | -2.74 (active)
61 | GGAGAAGGUGACUUAAUAGTT against 9430077A04Rik | 0.76 (inactive)
62 | GCUAGAAUUCAUGUUUCGUTT against Dgkg | 0.487 (inactive)
63 | GGUAUUAUGACCAGAUUAUTT against Plxnb3 | 0.736 (inactive)
64 | CGAUAAAAGACCCAAAUUATT against Emx2 | 1.86 (inactive)
65 | GGACAAAGAAUCCAAAAUATT against Etv6 | 2.25 (active)
66 | GGGUUAUAGGUGUGUGUGCTT against Gemin6 | -0.389 (inactive)
67 | CCUACGUCAUUUCAGCACCTT against Hc | 0.356 (inactive)
68 | CCUCAUGCUAGCCUCAUGATT against Actg1 | -0.214 (inactive)
69 | GCUCUAAAACUGUGUACUCTT against 4930579K19Rik | -0.167 (inactive)
